# Measured values: article PMC5540273 (PLoS ONE, 2017)
# Experiments:
# Conditions in all cases: concentration: 1 μM, replicates: in singlicate; n = 1
# CAMKK1 = test system: CAMKK1
# CAMKK2 = test system: CAMKK2
# CASK = test system: CASK
# CDC2L1 = test system: T1, CDC2L1
# T1 construct: gene CDK11B
# CDC2L2 = test system: CDC2L2
# CDC2L5 = test system: T2, CDC2L5
# T2 construct: gene CDK13
# CDK11 = test system: T3, CDK11
# T3 construct: gene CDK19
# CDK2 = test system: CDK2
# CDK3 = test system: CDK3
# CDK4-cyclinD1 = test system: CDK4-cyclinD1
# 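Also: KINOMEscan kinase panel screen.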
Structure (SMILES),%Inh (CAMKK1),%Inh (CAMKK2),%Inh (CASK),%Inh (CDC2L1),%Inh (CDC2L2),%Inh (CDC2L5),%Inh (CDK11),%Inh (CDK2),%Inh (CDK3),%Inh (CDK4-cyclinD1)
NS(=O)(=O)CCc1cccc(Nc2nccc(-c3c(-c4cccc(NC(=O)c5c(F)cccc5F)c4)nn4ccccc34)n2)c1 [GSK336735],0%,8%,7%,11%,35%,0%,14%,0%,21%,0%
COc1ccc(Nc2nccc(N3CCC(NC(=O)Nc4cc(C)ccc4C)C3)n2)cc1 (centres unmarked) [GSK1379741],0%,0%,3%,0%,0%,0%,70%,0%,7%,0%
O=c1cc(N2CCOCC2)nc2n(Cc3cccc4ccccc34)ccn12 [GSK2333389],0%,0%,0%,0%,0%,0%,0%,12%,0%,0%
CC(C)Oc1ccc2c(-c3ccnc(Nc4ccc(N5CCN(C)CC5)cc4)n3)cnn2n1 [GW696155],40%,44%,23%,63%,51%,0%,19%,0%,17%,94.4%
Cc1c(Cn2c(C)nn3c(=O)cc(N4CCOC(C)C4)nc23)cccc1C(F)(F)F (centres unmarked) [GSK2344444],0%,0%,0%,0%,0%,0%,0%,0%,4%,0%
O=c1cc(N2CCOCC2)nc2n(Cc3cccc(C(F)(F)F)c3)ccn12 [GSK2297543],3%,0%,9%,0%,18%,0%,3%,0%,0%,0%
CNc1ncnc2[nH]ncc12 [SKF-18355],0%,0%,22%,0%,0%,0%,0%,0%,12%,0%
Cc1cn2c(=O)cc(N3CCOCC3)nc2n1Cc1cccc(Cl)c1Cl [GSK2334006],30%,32%,20%,0%,6%,0%,11%,17%,25%,0%
COc1ccc(COc2cc(-n3cnc4ccccc43)sc2C(N)=O)cc1 [GSK1024304],4%,13%,0%,0%,0%,0%,22%,0%,9%,0%
O=C(Nc1n[nH]c2cc(-c3cccc(F)c3)ccc12)C1CC1 [SB-735464],18%,14%,10%,2%,9%,23%,0%,27%,0%,8%
O=C1Cc2cc(Nc3nc(NCc4cccc(S(=O)(=O)C(F)(F)F)c4)ncc3C(F)(F)F)ccc2N1,9%,3%,0%,9%,0%,12%,8%,0%,0%,5%
Fc1ccc(-c2ncn(CCCN3CCOCC3)c2-c2cccnc2)cc1 [SB-211743],0%,0%,6%,0%,0%,0%,0%,0%,16%,0%
Cn1cc(-c2ccc3c(c2)CCN3C(=O)Cc2ccccc2Cl)c2c(N)ncnc21 [GSK2608885],25%,28%,0%,0%,14%,0%,0%,0%,0%,0%
COc1cc2c(cc1OCCN1CCN(C)CC1)ncc1c3ccc(C#N)cc3[nH]c21,86%,70%,8%,7%,7%,0%,0%,2%,0%,0%
CCc1nc(-c2cccc(C)c2)c(-c2ccnc(NCc3ccccc3)c2)s1,3%,12%,16%,0%,5%,11%,0%,0%,9%,0%
O=C(NOCC1CC1)c1ccc(F)c(F)c1Nc1ccc(I)cc1Cl,0%,0%,3%,0%,0%,0%,12%,0%,0%,0%
N#Cc1c(N2CCOCC2)sc(-c2ccn[nH]2)c1-c1ccc(Cl)cc1,0%,0%,0%,0%,11%,0%,7%,0%,5%,31%
